Experimental data as given in ChEMBL document CHEMBL3988442, “University of Dundee, Small-Polar-MMV Screening Library” (2021).

Tests used:
[1] = target: T1, Aspartate--tRNA(Asp/Asn) ligase (Mycobacterium tuberculosis (strain ATCC 25618 / H37Rv)) (UniProt P9WFW3); test: Assay for Asp RNA synthetase-1 from Mycobacterium tuberculosis; type: functional; parameters: scale not given: direction of the effect not stated beside the values; settings: 30 µM; further: in the data most compounds retested in dose-response had high values
T1 sequence (whole entry): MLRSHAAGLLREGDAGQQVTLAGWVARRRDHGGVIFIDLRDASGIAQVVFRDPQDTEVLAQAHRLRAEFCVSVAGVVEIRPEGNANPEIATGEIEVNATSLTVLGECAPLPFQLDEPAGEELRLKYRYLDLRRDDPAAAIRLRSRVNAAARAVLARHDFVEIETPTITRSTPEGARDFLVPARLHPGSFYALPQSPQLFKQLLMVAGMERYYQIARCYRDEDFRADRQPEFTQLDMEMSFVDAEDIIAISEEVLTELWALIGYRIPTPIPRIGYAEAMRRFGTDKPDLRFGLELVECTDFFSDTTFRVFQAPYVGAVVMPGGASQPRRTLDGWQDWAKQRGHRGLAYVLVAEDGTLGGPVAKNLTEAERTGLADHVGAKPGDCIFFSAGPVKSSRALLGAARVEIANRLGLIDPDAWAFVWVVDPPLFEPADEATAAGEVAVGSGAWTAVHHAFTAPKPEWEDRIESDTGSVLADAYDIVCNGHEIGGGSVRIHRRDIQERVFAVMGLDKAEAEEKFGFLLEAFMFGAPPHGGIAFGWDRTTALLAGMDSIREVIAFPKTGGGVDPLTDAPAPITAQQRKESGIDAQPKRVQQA

[2] = target: Shiga toxin 2 (Escherichia coli O157:H7) (UniProt P09385+P09386); test: E. coli 0.157:H7 Shiga Toxin SOP - stx2 screening assay; type: functional; parameters: scale not given: direction of the effect not stated beside the values; settings: 30 µM

Compound	Percent Effect [1] [%]	Percent Effect [2] [%]
O=C(NCc1ccc(-n2cncn2)nc1)c1ccc2c(c1)CCO2	-1.77	12.9
CNC(=O)COc1ccccc1CNC1CCc2ncnn2C1 (centres undefined)	-0.833	-29.9
c1ccc(C2CCCN2Cc2nnnn2C2CC2)cc1 (centres undefined)	-2.81	-5.38
CC(=O)N1CCCCC1c1nc(N)ncc1-c1ccccc1 (centres undefined)	5.78	4.38
COCCN1CCC(CN(CC2CCCO2)C(=O)CCNC(C)=O)CC1 (centres undefined)	-0.167	-3.65
O=C(NCc1cncc2c1CCN(Cc1cccs1)C2)C1CC1	7.52	-27.9
Cc1csc(C2CCCCN2C(=O)CN(C)C2CC2)n1 (centres undefined)	-4.06	-4.47
O=C(Nc1cnn(CCN2CCOCC2)c1)c1cc(F)ccc1F	0.211	21.3
CCCn1nc2c(cc1=O)CN(CCS(C)(=O)=O)CC2	5.96	0.931
CC(Cn1cccn1)NC(=O)Nc1nnc(C2CC2)s1 (centres undefined)	-7.13	7.79
CCn1cc(N2Cc3nc(N4CCN(C)CC4)ncc3C2=O)cn1	-1.54	-50.9
Cn1cc(CCNC(=O)CCc2ccc3c(c2)OCO3)cn1	1.25	21.4
COc1ccc(Cc2cccc(C3CCN(C)CC3)n2)cc1	-1.77	-4.18
Cc1ccc(CC(=O)N2CCCCC2c2nc(C)cs2)cn1 (centres undefined)	-2.2	1.25
Cc1cnn(C2CCCN(C(=O)c3sccc3C#N)C2)c1 (centres undefined)	1.95	-36.4
O=C(CCCNc1ncccn1)N1CCCC(n2cccn2)C1 (centres undefined)	3.16	1.16
CCc1nnc2n1CCN(CC(=O)Nc1sccc1C#N)C2	-0.787	24.4
CCN1C(=O)C2(CCOCC2)c2cc(NC(=O)c3ccco3)ccc21	-3.45	-26.8
CN(C)CCN1CCC2(CCN(C(=O)c3ccc(F)cc3)CC2)C1=O	2.84	-5.38
Cc1ncsc1C(=O)NCCn1nc(C2CCNC2)c2cccnc21 (centres undefined)	-3.63	-7
O=C(c1cnc(COc2ccccc2)nc1O)N1CCOCC1	1.28	-10.9
O=C(c1cccc(Cn2ccnc2)c1)N1CCCC(n2ccnc2)C1 (centres undefined)	-0.874	-7.22
NC(=O)N1CCC2(CCN(Cc3cccc(F)c3)CC2)CC1	-3.39	-34.5
CNc1cc(N2CCCC2CNCc2cnc(C)cn2)ncn1 (centres undefined)	-0.989	-46

Compound	Percent Effect [1] [%]	Percent Effect [2] [%]
c1ccc(CN2CC[C@@H]3O[C@H](COCc4ccncc4)CC[C@@H]32)nc1	-0.574	-18
COc1ccccc1CN(C)C(=O)c1cc(CN2CCC(O)CC2)on1	3.59	-16.2
Cc1ccccc1C1(CNc2nnc(C)c(C)c2C#N)CCOCC1	2.96	18.2
Cc1csc(CCCNC(=O)[C@H]2CNC[C@@H](C(=O)N3CCCC3)C2)n1	-3.08	-2.63
COc1cccc(CN2C[C@@H]3COC[C@]3(COCc3ccncc3)C2)c1	2.95	5.94
O=C(NCCn1ccc(-c2ccncc2)n1)c1ccncc1	1.52	-65.9
O=C1CC[C@@H]2[C@@H](CCN2C(=O)c2ccsc2)N1CC1CC1	-5.94	1.28
CCc1nnc2n1CCN(Cc1ccc(C(=O)N3CCCC3)cc1)C2	-3.93	-0.0173
Cc1nsc(N2CCCN(c3nc(C4CC4)ns3)CC2)n1	0.575	-18.6
COCCC(=O)N1C[C@@H]2COC[C@]2(COCc2cccnc2)C1	2.14	-6.81
CCCS(=O)(=O)N1CCN(c2cc(-n3nc(C)cc3C)nc(C)n2)CC1	-3.15	-4.71
Cc1csc(N2CCN(CC(=O)Nc3c(C)n[nH]c3C)CC2C)n1 (centres undefined)	2.07	17.4
Cc1cnn(CC2CCCN2Cc2nnc(Cc3ccccc3)o2)c1 (centres undefined)	-0.062	20
CNc1ccc(CC2CCCN(C(=O)c3cncnc3C)C2)nn1 (centres undefined)	0.485	29.8
CN1CCN(Cc2cn3c(n2)CN(C(=O)N2CCOCC2)CC3)CC1	5.44	-16.4
CC(CNC(=O)Nc1cn[nH]c1)N1CCOCC1 (centres undefined)	1.82	26.9
CCN(C(=O)Nc1cccnc1OC)C1CC1	-1.21	-24.9
Cc1csc2nc3n(c(=O)c12)CCN(C(=O)c1ccncc1)CC3	-3.92	3.14
COc1cccc(CNC(=O)N2CCN(Cc3cc(C)on3)CC2)c1	-2.94	4.64
COCCc1noc(CN2CCCC(Cn3nc(C)nc3C)C2)n1 (centres undefined)	12.8	22.8
Cc1cccc(C2(NC(=O)CCN3C(=O)CCC3=O)CCCC2)c1	-6.14	10.2
CCn1cc(CN2CCCN(C(=O)C3=NN(C)C(=O)CC3)CC2)cn1	0.98	10.4
Cc1ccc2oc(C(=O)N3CCCC(c4noc(C)n4)C3)cc2n1 (centres undefined)	-6.59	-27.4
